Source: PubChem (Columbia University Molecular Screening Center)
The list is not random: actives were taken first. Their share in the collection is about 1.5%.
HUVEC tox TNFa = HUVEC cytotoxicity counter-screen, TNF alpha stimulated | HUVEC TNFalpha-stimulated, Hoechst cell count, imaging | cell count reduction, % at 2 µM | actives 0.17% (n = 93,000) | AID 848;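 active = cell count reduction exceeding the screen mean by over 5 SD, scaled to untreated wells per plate, cut at about 78% in these data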;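 note: cells counted after 24 h of TNF alpha exposure following the 1 h pretreatment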
NFkB transloc pot = enhances IL-1B driven NFkB nuclear translocation; HUVEC IL-1B NFkB p65 nuclear translocation imaging; activation, % at 2 µM; actives 0.3% (n = 94,000);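 active = activation above 40%, about the mean plus 3 SD, also judged a hit on visual image review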;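 note: percent activation is computed from the nuclear over cytoplasmic p65 intensity ratio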
IL1B NFkB inh = blocks IL-1B driven NFkB nuclear translocation in HUVEC cells; HUVEC IL-1B NFkB p65 nuclear translocation imaging; inhibition, % at 2 µM; actives 0.43% (n = 94,000);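 active = inhibition above about 30% together with a positive call from visual inspection of the well image, limit read from the data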;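 note: nuclear over cytoplasmic p65 intensity ratio measured by imaging; 0% = IL-1B stimulated DMSO wells and 100% = unstimulated DMSO wells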
VCAM1 TNFa inh = reduces TNF alpha induced VCAM1 expression in HUVEC; HUVEC TNFa-induced VCAM-1 immunofluorescence, high-content imaging; inhibition, % at 2 µM; actives 0.48% (n = 95,000); AID 802;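 active = inhibition above the batch mean plus 3 SD, with images confirmed as a hit by eye, cut at about 37% in these data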;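 note: 0% = TNF-stimulated DMSO wells and 100% = unstimulated control wells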
HUVEC tox IL1B = HUVEC cytotoxicity counter-screen, IL-1B stimulated. HUVEC cell count loss, Hoechst imaging. cell count reduction, % at 2 µM. actives 0.41% (n = 94,000). AID 845;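 active = cell count reduction more than 3 SD above the screen-wide mean, cut at about 70% in these data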;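 note: normalized per plate to untreated control cells as the no-loss baseline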
* hit, by the source's call; ? = inconclusive; nt = not tested or not shown.

SMILES	HUVEC tox TNFa	NFkB transloc pot	IL1B NFkB inh	VCAM1 TNFa inh	HUVEC tox IL1B
COc1cc(C2C(C#N)=C(N)Oc3cc(N(C)C)ccc32)cc2c1OCO2 (stereo not drawn)	68	-27	27	97*	57
C=CCn1c(SCC(=O)c2ccc(OC)cc2)nnc1C(C)NC(=O)c1cccs1 (stereo not drawn)	-15	-49	49*	31	94*
Clc1ccc(OCc2nn3c(-c4ccncc4)nnc3s2)cc1	-14	46*	-46	15	-18
COc1ccc(/C(O)=C2/C(=O)C(=O)N(CCN(C)C)C2c2ccc(OC)c(OC)c2)c(C)c1 (stereo not drawn)	nt	-39	39*	nt	8
Cc1n[nH]c(=O)nc1Nc1ccc(O)cc1	2	9	-9	-2	11
CN(CC(=O)NCc1ccncc1)S(=O)(=O)c1ccc(F)cc1	100*	29	-29	?	-34
O=C(Cn1nnc(-c2ccncc2)n1)NCCc1ccccc1	-8	0	0	23	-5
COc1ccc(NC(=O)C2CCCNC2)cc1OCC(C)C (stereo not drawn)	-4	-11	11	-11	29
CCN1CCCC1Cn1cnc2c([nH]c3cccc(Cl)c32)c1=O (stereo not drawn)	-55	-30	30*	18	-11
Cc1c(Cc2ccccc2)sc(N)c1C(N)=O	-16	-98	98*	16	87*
O=c1[nH]c2ccccc2c(=O)n1Cc1ccccc1	-35	16	-16	-10	-11
COCCCNC(=O)c1nc2c(nnn2Cc2cc(C)ccc2C)c(=O)[nH]1	-12	41*	-41	0	93*
CCOc1cc(/C=C\c2[nH]c(=O)[nH]c(=O)c2[N+](=O)[O-])ccc1OC(C)CC (stereo not drawn)	17	47*	-48	-4	-67
COCCCNC(=O)Cn1nnc(-c2ccc(NC(=O)c3ccccc3F)cc2)n1	-5	-43	43*	6	-13
COc1ccc(NC(=O)C2(c3ccc(NC(=O)c4ccc(OC(C)=O)cc4)cc3)CCCC2)cc1	nt	7	-19	-26	-10
COc1ccc(NC(=O)c2ccc(C)cc2Cl)c([N+](=O)[O-])c1	5	-11	11	4	79*
CCOc1ccc2nc(C)cc(C(=O)O)c2c1	-12	7	-7	9	-98
CN(C)S(=O)(=O)c1cccc(C(=O)N2CCN(Cc3ccccc3)CC2)c1	-5	5	-5	5	16
COc1ccc(CCNC(=O)c2cc(-c3cc(C)ccc3O)n[nH]2)cc1OC	0	-4	4	2	23
CCCc1cc(C(N)=O)c(NC(C)=O)s1	-27	6	-6	-31	-7
NC1=CC(=O)c2cccc3cccc1c23	4	6	-4	43*	-8
CCOc1cc(N2CCOCC2)c(OCC)cc1NC(=O)Cc1ccccc1OC	-4	3	-3	22	18
Cc1cc(NS(=O)(=O)c2ccc(NC(=O)COc3ccc(Cl)cc3)cc2)no1	nt	-99	99*	-21	88*
C/C(=N\NC(=O)c1ccc(Cl)c(Cl)c1)c1cccc(NC(=O)C(C)C)c1	-2	15	-15	4	-2
CCOc1ccc(N(CC(=O)Nc2cccc(OC)c2)S(=O)(=O)c2c(C)noc2C)cc1	-16	-49	50*	15	-18
SMILES	HUVEC tox TNFa	NFkB transloc pot	IL1B NFkB inh	VCAM1 TNFa inh	HUVEC tox IL1B
N#Cc1c(N)oc(-c2ccc3c(c2)OCO3)c1-c1ccc2c(c1)OCO2	12	11	-11	10	-6
CCCc1[nH]nc2c1C(c1cccnc1)C(C#N)=C(N)O2 (stereo not drawn)	82*	-3	2	87*	-30
CC(NC(=O)CSc1nc2ccccc2n1CCC#N)c1ccc(F)cc1 (stereo not drawn)	-6	-2	2	11	-93
O=C(NCCCO)c1nc2ccccc2s1	-8	42*	-42	14	10
O=C(Nc1cccc(C(F)(F)F)c1)NC1CCN(S(=O)(=O)c2ccc(F)cc2)CC1	-19	8	-8	-11	-12
Cc1nnc(-n2ncc(C#N)c2N)c2nn(-c3ccccc3F)c(C)c12	-27	22	-22	-1	-27
COc1cc(NC(=O)c2ccco2)c(OC)cc1NC(=O)CSc1ncc(-c2ccc(F)cc2)[nH]1	-6	1	0	14	10
O=C1N2CCSC2=NC1(Nc1ccccn1)C(F)(F)F (stereo not drawn)	-18	22	-22	86*	-24
COC(=O)c1ccc(S(=O)(=O)N2C3CCC2CC(NC(=O)C2CC2)C3)cc1 (stereo not drawn)	-16	-23	23	-5	84*
CCOc1ccc(NC(=O)CN2C(=O)C3CC=CCC3C2=O)cc1 (stereo not drawn)	-6	-4	4	0	93*
O=C(Cn1c(C(=O)NCCCN2CCOCC2)cc2sccc21)c1ccccc1	-22	-5	5	21	-1
COc1ccccc1NC(=O)C1CC(=O)N(c2ccc(F)cc2)C1 (stereo not drawn)	-12	-2	2	12	-50
Cc1ccc(-c2nc(CSCC(=O)Nc3cc(C)on3)c(C)o2)cc1	89*	-16	16	38	18
COc1cc2c(O)c3c(c(-c4ccc5c(c4)OCO5)c2cc1OC)C(=O)OC3	64	-10	10	91*	-8
COc1cc(C)c(C)cc1S(=O)(=O)N1CCCCC1c1cccnc1 (stereo not drawn)	-8	-12	12	-14	7
O=C1CN(C(=O)CCCc2c[nH]c3ccccc23)c2ccccc2N1	-2	10	-10	6	-5
Cc1onc(-c2ccccc2Cl)c1C(=O)NCc1nc(-c2ccccc2)no1	-17	8	-8	-6	-21
CCc1nnc(-n2nc(C)cc2-c2ccccc2)n1N	1	-97	98*	16	95*
O=C(COc1ccc(Br)cc1)NCc1ccccn1	-16	41*	-41	3	-12
CCC(OC(=O)c1cccs1)C(=O)NCc1ccc2c(c1)OCO2 (stereo not drawn)	-13	2	-2	2	-16
CCn1c2ccccc2c2cc(NC(=O)c3cc(OC)c(OC)c(OC)c3)ccc21	71	-14	14	95*	53
O=C(Nc1ccc2oc(-c3cccnc3)nc2c1)c1ccco1	5	10	-10	17	-8
CCC(=O)Nc1cccc(C(=O)/C=C/c2cc(Br)ccc2OC)c1	5	-2	2	69*	12
O=C(Cn1c(=O)sc2ccccc21)NCc1ccccn1	-4	12	-12	6	-25
COC(=O)c1ccc(N2C(=O)CC(NCc3ccccc3)C2=O)cc1 (stereo not drawn)	-3	-7	7	0	6
Cc1onc(-c2ccccc2Cl)c1C(=O)Nc1cccc(-c2cn3cccnc3n2)c1	-10	-94	94*	20	85*
O=C(NCc1cccs1)c1nc2c(nnn2Cc2ccccc2Cl)c(=O)[nH]1	-12	16	-16	54*	6
O=C(Nc1ccc2nc(-c3ccccc3)oc2c1)c1ccco1	-1	40*	-40	-17	-39
COc1ccc(C2=Nn3c(nnc3-c3ccc(OC)cc3)SC2)cc1	34	2	-2	40*	4
